Laboratory results as given in PubChem BioAssay (EPA / NIEHS).
“And” between values parts separate entries of the source, which are not always exact repeats. Identical values can stand only once. Some compounds were tested as several samples or in several runs, with calls that do not always agree. The source made the active and inactive calls. How the source made its calls: active means hit-call score of the fitted dose curve at least 0.9, where 1 is the maximum; inactive means score below 0.9.

Tests used:
[1] = APR_HepG2_P-H2AX_72hr: Apredica 72-hour HepG2 Assay for H2AX Phosphorylation (AID 2282916); details: imaging, actives raise or lower the signal;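 further: phospho-histone H2A.x immunostain intensity per cell marking DNA damage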
In short: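 HepG2 cells treated 72 h at 0.39–200 uM, 0.5% DMSO final, duplicates. Formaldehyde-fixed, Triton-permeabilised, immunostained for phospho-H2A.x with Hoechst; fluorescence imaged at 20x, bidirectional fit versus DMSO.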

[2] = APR_HepG2_MitoMembPot_72hr: Apredica 72-hour HepG2 Assay for Mitochondrial Membrane Potential (AID 2282917); details: imaging, actives raise or lower the signal
In short: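 HepG2 cells exposed 72 h to compounds at 0.39–200 uM (0.5% v/v DMSO, duplicates); MitoTracker Red CMXRos 250 nM loaded 30 min before 3.7% formaldehyde fixation, imaged by HCS fluorescence. Bidirectional fit versus DMSO.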

[3] = APR_HepG2_MicrotubuleCSK_72hr: Apredica 72-hour HepG2 Assay for Microtubule CSK Stabilty (AID 2282919); details: HepG2 microtubule cytoskeleton, high-content imaging, actives raise or lower the signal
In short: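 HepG2 human liver cells were dosed for 72 h at ten concentrations from 0.39 to 200 uM in duplicate (0.5% v/v DMSO final). Fixed, permeabilized cells were immunostained for alpha-tubulin (Cy5) with a Hoechst counterstain and imaged at 20x.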

[4] = APR_HepG2_P-H2AX_24hr: Apredica 24-hour HepG2 Assay for H2AX Phosphorylation (AID 2282920); details: high-content imaging, actives raise or lower the signal
In short: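 HepG2 human liver cells were exposed for 24 hr to compounds at 0.39–200 uM in duplicate, with 0.5% v/v DMSO final. Fixed cells were immunostained for phospho-histone H2A.x plus Hoechst 33342, imaged by HCS fluorescence, and fitted bidirectionally against DMSO.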

[5] = APR_HepG2_StressKinase_72hr: Apredica 72-hour HepG2 Assay for Stress Kinase (AID 2282921); details: HepG2 stress kinase (phospho-c-Jun) imaging, actives raise or lower the signal
In short: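 HepG2 cells treated 72 hr with 0.39–200 uM compound, 0.5% v/v DMSO, duplicate wells. After formaldehyde fixation and Triton permeabilization, stained with anti-phospho-c-Jun (1:500) and Cy3 secondary, imaged at 20x. Fitted in both directions against DMSO.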

[6] = APR_HepG2_StressKinase_24hr: Apredica 24-hour HepG2 Assay for Stress Kinase (AID 2282922); details: HepG2 stress kinase (phospho-c-Jun) imaging, actives raise or lower the signal
In short: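 HepG2 cells exposed 24 hr to compound at 0.39–200 uM (10 concentrations, duplicate), 0.5% v/v DMSO final. Fixed in 3.7% formaldehyde, permeabilized with Triton X-100, immunolabeled for phospho-c-Jun with Hoechst 33342; HCS fluorescence imaging, bidirectional fit versus DMSO.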

[7] = APR_HepG2_p53Act_72hr: Apredica 72-hour HepG2 Assay for p53 Activation (AID 2282923); details: high-content imaging, actives raise or lower the signal;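 further: average cellular p53 protein immunofluorescence intensity in HepG2 cells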
In short: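 HepG2 cells exposed 72 h to 0.39–200 uM in 0.5% DMSO, duplicates. Fixed, permeabilized cells immunostained for p53 (Cy5) with Hoechst; imaged at 20x, fluorescence analyzed bidirectionally against DMSO.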

[8] = APR_HepG2_MitoMass_72hr: Apredica 72-hour HepG2 Assay for Mitochondrial Mass (AID 2282924); details: high-content imaging, actives raise or lower the signal;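 further: MitoTracker Red CMXRos stain intensity per cell imaged as mitochondrial mass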
In short: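 HepG2 cells were exposed for 72 hr to compounds at 0.39–200 uM (ten concentrations, duplicate, 0.5% v/v DMSO final). Live cells were stained with 250 nM MitoTracker Red CMXRos for 30 min, then fixed in 3.7% formaldehyde and imaged by HCS fluorescence.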

[9] = APR_HepG2_NuclearSize_72hr: Apredica 72-hour HepG2 Assay for Nuclear Size (AID 2282925); details: high-content imaging, actives raise or lower the signal
In short: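 HepG2 cells were exposed to compounds at ten concentrations from 0.39 to 200 uM (duplicate, 0.5% DMSO final) for 72 hr. After fixation in 3.7% formaldehyde, nuclei were stained with Hoechst 33342 (2 ug/mL) and imaged at 20x.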

[10] = ATG_CRE_CIS: Attagene CIS-FACTORIAL HepG2 Assay for human cAMP Responsive Element (CRE) binding protein 3 (AID 2282926); details: HepG2 CRE cis-reporter, Attagene multiplexed mRNA; actives raise or lower the signal
In short: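 HepG2 cells transiently transfected with a multiplexed reporter library (CRE-driven unit among them) were dosed for 24 h. Reporter mRNA was quantified by RT-PCR, fluorescent labelling, HpaI digestion and capillary electrophoresis, with bidirectional fitting against DMSO baseline.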

[11] = target: CCAAT/enhancer-binding protein beta (Homo sapiens) (UniProt P17676); assay: ATG_C_EBP_CIS: Attagene CIS-FACTORIAL HepG2 Assay for human CCAAT/Enhancer Binding Protein (C/EBP) beta (AID 2282927); details: HepG2 Attagene cis-factorial transcription factor reporter; actives raise or lower the signal
In short: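 Following a 24 h incubation with test chemical, transfected HepG2 cells yielded RNA whose reporter transcripts were quantified by RT-PCR and fluorescent capillary electrophoresis, with DMSO serving as baseline for bidirectional fitting.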

[12] = ATG_CMV_CIS: Attagene CIS-FACTORIAL HepG2 Assay for human CMV (Internal Marker) (AID 2282928); details: HepG2 CMV promoter reporter, transcription factor profiling; actives raise or lower the signal;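 further: endpoint acts as a background internal control marker rather than a target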
In short: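 Endogenous transcription factor activity read in HepG2 via transfected cis-promoter reporter units. After 24 h dosing, reporter mRNA measured by RT-PCR/capillary electrophoresis; gain or loss of signal fit relative to DMSO.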

[13] = ATG_DR4_LXR_CIS: Attagene CIS-FACTORIAL HepG2 Assay for human Liver X Receptor (LXR), DR4 submotif (AID 2282929); details: HepG2 Attagene DR4 cis-reporter, mRNA transcription; actives raise or lower the signal
In short: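 Readout: reporter transcript fluorescence after RT-PCR and capillary electrophoresis, fitted bidirectionally against DMSO controls. Human HepG2 liver cells carried transiently transfected multiplexed reporter constructs; endogenous transcription factor activity measured 24 h post-dosing.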

[14] = target: Aryl hydrocarbon receptor (Homo sapiens) (UniProt P35869); assay: ATG_Ahr_CIS: Attagene CIS-FACTORIAL HepG2 Assay for human Aryl Hydrocarbon Receptor (Ahr) (AID 2282930); details: HepG2 AhR cis-factorial reporter transcription; actives raise or lower the signal
In short: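 Values derive from bidirectional fitting against DMSO negative control. Underlying signal: cis-element reporter mRNA in transiently transfected HepG2, harvested 24 h post-dose and measured by RT-PCR plus capillary electrophoresis.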

[15] = ATG_AP_1_CIS: Attagene CIS-FACTORIAL HepG2 Assay for human Activator Protein 1 (AP-1) (AID 2282931); details: HepG2 Attagene cis-factorial AP-1 reporter mRNA; actives raise or lower the signal
In short: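 Reporter transcripts were measured 24 h after dosing by RT-PCR and capillary electrophoresis of fluorescent fragments. Cells: HepG2 carrying transfected cis-regulated reporter constructs reading endogenous factor activity. Gain or loss fitted against DMSO.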

[16] = ATG_AP_2_CIS: Attagene CIS-FACTORIAL HepG2 Assay for human Activator Protein 2 (AP-2) (AID 2282932); details: HepG2 AP-2 cis-reporter, Attagene transcription factor profiling; actives raise or lower the signal
In short: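 Bidirectional curve fitting against DMSO was applied to reporter mRNA signals from HepG2 cells 24 h after dosing. Cis-promoter reporter units, transiently transfected, were read by RT-PCR plus capillary electrophoresis.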

[17] = ATG_BRE_CIS: Attagene CIS-FACTORIAL HepG2 Assay for human Bone Morphogenetic Protein (BMP) Response Element (BRE) (AID 2282933); details: HepG2 BMP response element reporter, Attagene transcription factor profiling; actives raise or lower the signal
In short: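 After a 24 h chemical treatment, transiently transfected HepG2 cells were lysed for RNA; reporter transcripts were quantified by fluorescent RT-PCR and capillary electrophoresis, normalised to DMSO.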

[18] = target: Retinoic acid receptor alpha (Homo sapiens) (UniProt P10276); assay: ATG_DR5_RAR_CIS: Attagene CIS-FACTORIAL HepG2 Assay for human Retinoic Acid Receptor Alpha (RARE), DR5 submotif (AID 2282934); details: HepG2 Attagene cis-factorial RARE DR5 reporter, mRNA; actives raise or lower the signal;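 on AC50: reporter responds to endogenous RAR alpha beta and gamma in HepG2 not RARA alone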
In short: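 Endpoint fitted in both directions relative to DMSO as negative control. It reflects DR5 cis-element reporter mRNA induction in transiently transfected HepG2 cells, measured 24 h after dosing through RT-PCR and fluorescent capillary electrophoresis.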

[19] = target: Transcription factor E2F1 (Homo sapiens) (UniProt Q01094); assay: ATG_E2F_CIS: Attagene CIS-FACTORIAL HepG2 Assay for human E2F Transcription Factor 1 (AID 2282935); details: HepG2 Attagene cis-reporter, E2F reporter RNA transcripts; actives raise or lower the signal
In short: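 Multiplexed cis-reporter assay: HepG2, transient transfection, 24 h dosing, mRNA quantitation by labeled RT-PCR and CE.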

Measured: AC50

Sequence of CCAAT/enhancer-binding protein beta (Homo sapiens) (P17676 whole entry, looked up): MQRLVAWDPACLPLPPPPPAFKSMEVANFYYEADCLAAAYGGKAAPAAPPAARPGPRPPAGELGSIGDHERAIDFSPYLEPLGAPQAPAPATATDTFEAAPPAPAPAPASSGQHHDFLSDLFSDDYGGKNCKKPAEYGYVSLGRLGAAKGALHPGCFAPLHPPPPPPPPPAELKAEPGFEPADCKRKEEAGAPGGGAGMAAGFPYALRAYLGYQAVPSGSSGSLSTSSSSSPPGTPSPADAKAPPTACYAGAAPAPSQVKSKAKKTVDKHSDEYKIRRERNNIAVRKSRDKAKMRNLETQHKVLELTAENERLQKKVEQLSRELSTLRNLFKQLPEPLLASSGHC
Sequence of Retinoic acid receptor alpha (Homo sapiens) (P10276 whole entry, looked up): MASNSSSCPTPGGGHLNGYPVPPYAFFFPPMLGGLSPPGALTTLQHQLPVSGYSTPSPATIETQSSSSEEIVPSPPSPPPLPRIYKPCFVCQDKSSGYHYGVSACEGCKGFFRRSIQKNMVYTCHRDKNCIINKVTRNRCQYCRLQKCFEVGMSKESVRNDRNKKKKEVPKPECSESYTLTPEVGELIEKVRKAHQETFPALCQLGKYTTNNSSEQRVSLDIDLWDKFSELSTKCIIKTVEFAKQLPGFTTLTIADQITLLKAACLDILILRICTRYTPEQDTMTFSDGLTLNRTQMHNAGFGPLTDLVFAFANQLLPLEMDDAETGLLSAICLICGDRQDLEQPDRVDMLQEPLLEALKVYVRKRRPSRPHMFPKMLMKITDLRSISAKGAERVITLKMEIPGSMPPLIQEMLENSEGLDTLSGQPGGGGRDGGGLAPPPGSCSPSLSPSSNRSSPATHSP
Sequence of Transcription factor E2F1 (Homo sapiens) (Q01094 whole entry, looked up): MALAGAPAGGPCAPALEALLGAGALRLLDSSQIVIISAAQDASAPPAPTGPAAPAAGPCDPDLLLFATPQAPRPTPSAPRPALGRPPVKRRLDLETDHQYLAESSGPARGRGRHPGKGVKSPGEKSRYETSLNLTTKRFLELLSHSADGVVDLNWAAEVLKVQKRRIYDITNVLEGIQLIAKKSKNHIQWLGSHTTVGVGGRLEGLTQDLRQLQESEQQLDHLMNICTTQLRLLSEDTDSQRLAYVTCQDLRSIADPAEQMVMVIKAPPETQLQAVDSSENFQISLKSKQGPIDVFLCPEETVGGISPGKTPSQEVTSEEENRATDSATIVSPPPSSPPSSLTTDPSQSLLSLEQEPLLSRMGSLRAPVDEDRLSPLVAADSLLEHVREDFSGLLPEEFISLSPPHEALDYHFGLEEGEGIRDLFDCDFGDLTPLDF
Sequence of Aryl hydrocarbon receptor (Homo sapiens) (P35869 whole entry, looked up): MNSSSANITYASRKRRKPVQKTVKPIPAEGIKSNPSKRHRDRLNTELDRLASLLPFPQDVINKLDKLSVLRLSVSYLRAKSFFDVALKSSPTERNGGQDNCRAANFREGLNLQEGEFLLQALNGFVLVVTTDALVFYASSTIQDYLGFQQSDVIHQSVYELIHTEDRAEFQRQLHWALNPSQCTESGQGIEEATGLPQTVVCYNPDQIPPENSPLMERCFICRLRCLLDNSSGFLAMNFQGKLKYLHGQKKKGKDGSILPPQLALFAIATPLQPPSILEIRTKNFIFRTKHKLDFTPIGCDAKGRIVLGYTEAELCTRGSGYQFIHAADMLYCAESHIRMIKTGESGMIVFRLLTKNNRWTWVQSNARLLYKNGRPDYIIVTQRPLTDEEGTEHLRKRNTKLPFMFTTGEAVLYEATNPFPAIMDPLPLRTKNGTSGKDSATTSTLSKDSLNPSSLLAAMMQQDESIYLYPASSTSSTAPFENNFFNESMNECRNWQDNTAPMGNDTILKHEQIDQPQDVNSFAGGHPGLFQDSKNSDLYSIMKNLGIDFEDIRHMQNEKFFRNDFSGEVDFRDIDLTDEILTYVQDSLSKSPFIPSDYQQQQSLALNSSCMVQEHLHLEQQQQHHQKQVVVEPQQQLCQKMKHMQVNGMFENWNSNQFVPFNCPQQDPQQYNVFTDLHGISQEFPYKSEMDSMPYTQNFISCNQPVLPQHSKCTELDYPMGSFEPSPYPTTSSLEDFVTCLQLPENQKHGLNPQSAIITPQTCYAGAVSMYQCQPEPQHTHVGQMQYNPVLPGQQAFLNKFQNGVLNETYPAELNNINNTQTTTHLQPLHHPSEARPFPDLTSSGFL

CCN(CC)CCO
inactive: [1] | [2] | [3] | [4] | [5] | [6] | [7] | [8] | [9] | [10] | [11] | [12] | [13] | [14] | [15] | [16] | [17]

Nc1ccc(Cc2ccc(N)cc2)cc1
inactive: [1] | [2] | [3] | [4] | [5] | [6] | [7] | [8] | [9] | [10] | [11] | [13] | [15] | [16] | [17] | [18] | [19]

ClC1=C(Cl)[C@]2(Cl)[C@H]3[C@H]([C@@H]4C=C[C@H]3C4)[C@@]1(Cl)C2(Cl)Cl
active: [1] 42.6 µM | [4] 50.7 µM | [5] 53.4 µM | [7] 45.3 µM | [12] 45.6 µM | [13] 25.9 µM
inactive: [2] | [3] | [6] | [8] | [10] | [11] | [16] | [17] | [19]

O=[N+]([O-])C(Br)(CO)CO
active: [9] 163 µM | [10] 170 µM | [11] 156 µM | [18] 153 µM
inactive: [1] | [2] | [3] | [4] | [5] | [6] | [8] | [13] | [16] | [17] | [19]

Cc1cc(N=Nc2ccccc2C)ccc1N
active: [4] 100 µM | [6] 100 µM | [7] 2.34 µM | [14] 2.99 µM | [17] 33.4 µM
inactive: [1] | [2] | [3] | [5] | [8] | [10] | [11] | [13] | [16] | [18]

c1ccc(N=Nc2ccccc2)cc1
active: [13] 100 µM
inactive: [1] | [2] | [3] | [4] | [5] | [6] | [7] | [8] | [10] | [11] | [15] | [16] | [17] | [18]

O=C(N[C@H](c1ccccc1)[C@@H]1CN2CCC1CC2)c1c(Cl)ccc(C(F)(F)F)c1Cl
inactive: [2] | [3] | [5] | [6] | [7] | [8] | [10] | [11] | [12] | [13] | [16] | [17]
active: [1] 44 µM | [4] 117 µM

CCNS(=O)(=O)C(F)(F)C(F)(F)C(F)(F)C(F)(F)C(F)(F)C(F)(F)C(F)(F)C(F)(F)F
active: [1] 100 µM | [2] 91.2 µM | [3] 77.6 µM | [4] 68.5 µM | [5] 112 µM | [10] 45.3 µM and 16.1 µM and 15.7 µM | [17] 33.4 µM and 63.6 µM and 35.3 µM | [18] 96.5 µM
inactive: [6] | [8] | [11] | [13] | [14] | [16] | [18]
